Screens deposited in PubChem BioAssay by SRMLSC.
Fluor 339 460 – intrinsic fluorescence of library compounds, ex339/em460 – biochemical, MLSMR library, data from DPM-DC assay, artefact control, profiling panel. fluorescence fold increase at 10 µM. compound autofluorescence, ex339/em460 nm, NADH buffer; active compounds read high; 1 = no-compound wells, NADH background. hit rate 5.5% among 65,000. AID 709;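 active means at 10 µM, mean starting fluorescence two-fold or more over control wells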;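 further: signal is the first read of a kinetic run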
Spn MK inh – S. pneumoniae mevalonate kinase inhibition; purified MK, PK/LDH-coupled NADH absorbance 340 nm; inhibition, % at 10 µM; hit rate 0.48% among 65,000; AID 555;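 active means ranked among the strongest by inhibition in the single 10 µM screen, a fixed top-ranked set picked for dose follow-up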
Abs 340nm – absorbance at 340 nm; compound absorbance at 340 nm, fold over control; fold change at 10 µM; 65,000 tested, under 10 active;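 active means at 10 µM dose, initial 340 nm absorbance at least 2 fold that of control wells; inactive means change under 2 fold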;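 further: initial absorbance extrapolated from kinetic A340 decline of NADH oxidation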
Spn DPM-DC inh – blocks S. pneumoniae diphosphomevalonate decarboxylase; purified DPM-DC, PK/LDH coupled NADH fluorescence; calls only at 10 µM; hit rate 0.49% among 65,000;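 active means the 320 compounds with the highest percent inhibition in the single-dose primary screen, excluding strongly autofluorescent ones, cut at about 32% in these data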;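 further: kinetic rate of NADH fluorescence loss reporting ADP formed by the decarboxylase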
NADH coupling – inhibitors of enzymes used to reach an NAD/NADH endpoint; IC50, µM (top dose mostly 10 µM); coupled PK/LDH NADH assays, four targets; hit rate 0.02% among 65,000;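 active means single-dose screening hits from any of four coupled enzyme assays that gave an IC50 when retested across doses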;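 further: the DPM-DC format reads NADH fluorescence rather than 340 nm absorbance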
PMK inhibit – blocks S. pneumoniae phosphomevalonate kinase | AID 539 | purified PMK, PK/LDH-coupled NADH absorbance 340 nm | inhibition, % at 10 µM | hit rate 0.49% among 65,000;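 active means top-ranked compounds by inhibition in the single 10 µM screen, taking a fixed number of the strongest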
Large screens that a line does not name were inactive; [ ] = another dose, or the depositor's remark. Only some compounds are listed: those with a hit (about 6.5% of all), similar ones and a draw of the others.

COc1cc2cc(CN(CCN3CCCC3)C(=O)Nc3ccc(F)cc3)c(=O)[nH]c2cc1OC	Fluor 339 460 3.08 (no result: Spn MK inh)
COc1ccc(C(F)(F)F)cc1NC(=O)c1nc2nc(C)cc(C(F)F)n2n1	Fluor 339 460 3 (not shown: Spn DPM-DC inh)
O=C(CCn1c(=S)[nH]c2cc3c(cc2c1=O)OCO3)NCCN1CCCC1	none
CCOC(=O)N1CCN(S(=O)(=O)c2ccc(C(=O)Nc3nc4c(s3)CC(C)CC4)cc2)CC1 (stereo not given)	Fluor 339 460 4.6 (not shown: Spn DPM-DC inh)
COC(=O)CCn1nnc(-c2ccc(C(C)C)cc2)n1	Fluor 339 460 3
N#Cc1nc(Cc2ccccc2)oc1N1CCC(C(N)=O)CC1	none
O=C(c1cccc(S(=O)(=O)NCCOc2ccccc2)c1)N1CCN(c2ncccn2)CC1	none
COc1cc(C(=O)Nc2ccc3c(c2)OCCO3)c(-n2cnnn2)cc1OC	none
O=C(c1cc2c(=O)n3ccccc3nc2s1)N1CCOCC1	Fluor 339 460 4.9 (not shown: Spn DPM-DC inh)
COc1ccccc1C(=O)NCCCn1cc(Br)c(C)n1	none
Cn1c(-c2nonc2NC(=O)c2ccc(C(C)(C)C)cc2)nc2ccccc21	Fluor 339 460 2.65
Cc1cc(C)n(-c2nc3ccccc3[nH]c2=O)n1	Fluor 339 460 2.8
O=S(=O)(Nc1cccc2ccccc12)N1CCCC1	Fluor 339 460 2.5
CC(=O)N(Cc1ccco1)C1(C(=O)NC2CCCCC2)CCCCC1	none
Cc1ccccc1-c1coc2cc(O)ccc2c1=O	Fluor 339 460 3.85 (not shown: Spn DPM-DC inh)
c1ccc(-c2nn3c(Cn4nnc5ccccc54)nnc3s2)cc1	none
COc1ccc2cc(CN(C(=O)Nc3ccccc3OC)C3CCCC3)c(=O)[nH]c2c1	none
O=S(=O)(NCCSc1nnnn1-c1ccccc1)c1cccs1	none
CC(C)(C)c1ccccc1NC(=O)c1ccco1	none
O=C1CC(c2ccccc2)Cc2nc(N3CCc4ccccc43)ncc21 (stereo not given)	Fluor 339 460 3.01 (not shown: Spn DPM-DC inh)
CC1CCN(c2oc(-c3cccc4ccccc34)nc2C#N)CC1	Fluor 339 460 2.97 (not shown: Spn DPM-DC inh)
COc1ccc(NC(C)=O)cc1NC(=O)CSc1nnc(-c2cccnc2)n1C	none
CCOC(=O)COc1ccc2c(c1)C(=O)CC(C)(c1cccnc1)O2 (stereo not given)	Fluor 339 460 4.79 (not shown: Spn DPM-DC inh)
COc1ccc(-c2nc(C#N)c(NCCc3ccccc3)o2)cc1	Fluor 339 460 3.6 (not shown: Spn DPM-DC inh)
COc1ccccc1C(=O)N1CCN(c2nc3cc(C)c(C)cc3cc2C#N)CC1	Fluor 339 460 2.82
CCc1cc(=O)oc2cc(OCC(=O)N(CC)CC)c(Cl)cc12	none
CCN(CC)Cc1c[nH]c2c(C(=O)OC)cccc12	Fluor 339 460 2.1 (not shown: Spn DPM-DC inh)
O=C(NCCc1ccccc1)c1ccccc1NS(=O)(=O)N1CCCC1	Fluor 339 460 3.4 (not shown: Spn DPM-DC inh)
CCOC(=O)c1cnc(-n2nc(C)cc2C)nc1NC	none
CCCNC(=O)c1c(C)cc(=O)oc1C	Fluor 339 460 2.1
COC(=O)c1[nH]c2ccc(C)cc2c1NC(=O)C(C)N1CCN(C2CCCCC2)CC1 (stereo not given)	Fluor 339 460 3.5 (not shown: Spn DPM-DC inh)
N#Cc1c(N)nc(SCC(=O)NCCc2ccccc2)c(C#N)c1-c1cccs1	Fluor 339 460 2.3 (not shown: Spn DPM-DC inh)
CCOC(=O)Nc1c(C(=O)OC)[nH]c2cccc(OC)c12	none
O=C(c1coc(=O)c(Br)c1)N1CCCc2ccccc21	Fluor 339 460 2.35 (not shown: Spn DPM-DC inh)
OCCNc1nc(-c2ccccc2)c2ccccc2n1	Fluor 339 460 2.4 (not shown: Spn DPM-DC inh)
COc1ccc(S(=O)(=O)Nc2c(C)ccc3nsnc23)cc1OC	none
CCOC(=O)CSc1nnc(Cn2nnc(-c3ccccc3)n2)n1C	none
CC1(C)CCCN(C(=O)c2coc(=O)c(Br)c2)C1	Fluor 339 460 3.73 (not shown: Spn DPM-DC inh)
COc1cc(NC(=O)c2cccs2)c(C(=O)OCC(=O)NCc2ccco2)cc1OC	Spn DPM-DC inh active
O=C(CCN1C(=O)c2ccccc2C1=O)N1CCC(c2ccccc2)C1 (stereo not given)	none
CC(C)(NCc1ccccc1Cl)C(=O)O	none
COc1ccc(-c2nnc(NC(=O)c3ccc(S(=O)(=O)N4CCc5ccccc5C4)cc3)o2)cc1	Fluor 339 460 3.09
Cc1ccc(C2C3CN(C(C)C)CC=C3C(C#N)=C(N)C2(C#N)C#N)cc1 (stereo not given)	Fluor 339 460 2.3, Spn DPM-DC inh active[fluoresces]
Cc1cc(C)n(-c2nnc(C)c(=O)[nH]2)n1	none
CCCCC(CC)C(=O)NCCCN1CCN(CCCNC(=O)C(CC)CCCC)CC1 (stereo not given)	none
Cc1cc(N2CCC(C(=O)NC3CCCCC3)CC2)nc(-c2ccccc2)n1	none
Cc1ccc(-n2nc3c(c2NC(=O)c2c(-c4ccccc4Cl)noc2C)CS(=O)(=O)C3)c(C)c1	PMK inhibit 25
CC(=O)c1ccc(NS(=O)(=O)Cc2ccccc2)cc1	none
CCOc1cc2[nH]c(=O)n(Cc3ccc(C(=O)NCCOC)cc3)c(=O)c2cc1OCC	Spn DPM-DC inh active
O=C(Cc1coc(-c2ccc(F)cc2)n1)N1CCOCC1	PMK inhibit 32
CC12CCC(C(=O)N(c3ccccn3)c3ccccn3)(OC1=O)C2(C)C (stereo not given)	none
CCn1ncc2c(OCc3ccc(C#N)cc3)cc(C)nc21	none
Cn1c(=O)c2c(ncn2CC(=O)Nc2cc(Cl)c(Cl)cc2Cl)n(C)c1=O	none
O=C(Nc1ccc2nc(-c3cccs3)c(-c3cccs3)nc2c1)N1CCOCC1	Fluor 339 460 2.55, Spn DPM-DC inh active
O=C(Nc1ccc2nn(-c3ccccc3)nc2c1)c1ccc2c(c1)OCO2	Fluor 339 460 2.6
CSc1ccccc1NC(=O)c1cc(CC(C)C)on1	none
C=CCn1cnc2c(c1=O)c1nc3ccccc3nc1n2/N=C/c1ccccn1	Fluor 339 460 2.55
CCCn1nc(NC(=O)c2ccncc2)c2cc3ccccc3nc21	none
CSC1=NC(NCCCO)c2c(sc3c2CC(C)(C)OC3)N1 (stereo not given)	Fluor 339 460 2.9
CCOC(=O)c1sc2nc(NC(=O)C3CC3)sc2c1C	Fluor 339 460 2.01
O=C(Nc1cccc(-c2cnc3ccccc3n2)c1)c1ccco1	none
CNc1nc(C)c(C(=O)OCc2ccccc2)s1	none
COc1ccc(CNc2oc(COc3ccc(Cl)cc3)nc2C#N)cc1	none
Fc1ccc2c(c1)[C@H]1OCC[C@H]1[C@@H](c1ccco1)N2	Fluor 339 460 2.7
CC(C)C(=O)Nc1ccc(-c2nc3cccnc3o2)cc1	Fluor 339 460 2.5 (not shown: Spn DPM-DC inh)
O=c1[nH]cnc2nn(-c3ccccc3)nc12	none
Cn1c(=O)[nH]c(=O)c2c1nc(Br)n2CC(O)c1ccccc1 (stereo not given)	none
CCOC(=O)c1c(NC(=O)c2ccco2)sc2c1CCCC2	Fluor 339 460 2.1 (not shown: Spn DPM-DC inh)
CCOC(=O)CSc1nnc(N)s1	none
NC(=O)CCN(Cc1ccccc1)S(=O)(=O)c1ccccc1	PMK inhibit 28
